Inconclusive results are not listed. Activity calls are given as the source filed them. Calls come from the whole dose curve; as a rule, active = well fitted cell-killing curve with a large enough effect; inconclusive = small, poorly fitted or top-dose-only effect, or effect the other way; inactive = no such curve, though single readings can be large or run the other way.
Potency is the fitted concentration of half-maximal effect.

The experiment can be described thus: Viability qHTS for spleen associated tyrosine kinase inhibitor (SYKi) drug resistant MV4-11 cells (AID 1963824). Note: nearly all actives have a fitted effect of over 35% in size. Conditions: SYKi-resistant MV4-11 viability, CellTiter-Glo, 72 h; series mostly up to 45 µM; viability, % of control: at the top concentration. Put shortly:
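SYK-inhibitor-resistant MV4-11 AML cells were seeded at 500 per well onto compound and cultured 72 hours (37 °C, 5% CO2). CellTiter-Glo was then added, and after 10 min at room temperature, luminescence gave viability.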
In general terms: Quantitative high-throughput screening tests each substance at several concentrations.
Consider `C=C(C)C1CC2(CO)C(=CC1=O)CCC(O)C2C` (centres undefined), for which the “viability, % of control” value was 66.6% (inactive).

For the molecule `C/C=C(\C)C(=O)O[C@H]1C=C(CO)C(=O)[C@H](OC(C)=O)[C@H]1C(C)C`, the Potency was 1.8 µM (active).

As to `CC1CCC2C(C(=O)O)=CC3(O)CC(C)(C)CC123` (centres undefined), the “viability, % of control” value was 72.4% (inactive).

For the molecule `CO[C@@H]1[C@@H](O[C@H]2O[C@@H](C)[C@H](O[C@@H]3C[C@](C)(O)[C@H](O)[C@@H](C)O3)[C@@H](N(C)C)[C@@H]2O)[C@@H](CC=O)C[C@@H](C)[C@@H](O[C@H]2CC[C@H](N(C)C)[C@H](C)O2)/C=C/C=C/C[C@@H](C)OC(=O)C[C@H]1O`, the Potency is 10.3 µM (active).

On to `C=CCc1ccc(OC(C)Cc2ccc(OC)c(OC)c2)c(OC)c1` (centres undefined), for which the Potency is 12.8 µM (active).

As for `COc1cc2ncnc(Nc3ccc(F)c(Cl)c3)c2cc1O`, the Potency was 9.2 µM (active).

`CN1CCN(C2=Nc3ccccc3Nc3ccc(O)cc32)CC1`: the “viability, % of control” value is 58.3% (inactive).

For `CC(C)(C)Nc1nc2cc(Cl)c(Cl)cc2nc1S(C)(=O)=O`, the Potency was 0.731 µM (active).

Consider `CC(=O)O[C@H]1CC[C@@]2(CI)C(=CC[C@@H]3[C@@H]2CC[C@]2(C)[C@@H]([C@H](C)CCCC(C)C)CC[C@@H]32)C1`, for which the viability, % of control was 83% [at 9.25 µM] (inactive).

Turning to `CN(C)CCCNc1c2ccccc2nc2c1[nH]c1ccccc12`, the Potency is 0.731 µM (active).

As to `C=CC(=O)N[C@H]1CCOC[C@H]1Nc1ncc2cc(-c3c(Cl)c(OC)cc(OC)c3Cl)ccc2n1`, the Potency was 20.9 µM (active).

For `Cc1cc2occ(CN(C)CCN(C)Cc3cn(-c4cccc(C(F)(F)F)c4)c4ccccc34)c(=O)c2cc1C`, the Potency was 4.61 µM (active).

On to `CCC(C)/C=C(C)/C=C/C1=CC2=C(Cl)C(=O)C(C)(O)C(=O)C2(O)C(OC)O1` (centres undefined), for which the Potency is 10 µM (active).

Consider `COc1ccc(/C=C/C(N)=O)cc1OC`, for which the “viability, % of control” value is 99.6% (inactive).

For the molecule `CCCCCC1CC1CC1CC1CCCCCCCC(=O)O` (centres undefined), the “viability, % of control” value was 92.5% [at 17.3 µM] (inactive).

As for `C=C1C(OC2OC(CO)C(O)C(O)C2O)CC2C(C)(C)C(O)CCC2(C)C1CC/C(C)=C\COC(=O)CC(=O)O` (centres undefined), the Potency was 5.44 µM (active).

For `CC(C)n1nc(Cc2cccc3ccccc23)c2c(N)ncnc21`, the Potency is 8.2 µM (active).

For `N#Cc1cccnc1N1CCN(C(=O)c2cccc(Cc3n[nH]c(=O)c4ccccc34)c2)CC1`, the Potency is 0.186 µM (active).

Consider `CC(=O)OC[C@@]12[C@H](O)C[C@@H](C)[C@]3(C[C@@H](c4ccoc4)OC3=O)[C@H]1C[C@H](O)C[C@]21CO1`, for which the “viability, % of control” value is 70.7% [at 17.3 µM] (inactive).

For the molecule `Nc1nc(-c2nn(Cc3ccccc3F)c3ncccc23)ncc1C1CC1`, the Potency was 1.32 µM (active).

`C=C(C(=O)OC)[C@@H]1CC=C2C=CC(=O)[C@H](C)[C@@]2(C)C1`: the Potency is 18.4 µM (active).

For `COc1cc(C(=O)OC[C@H]2O[C@@H](OC(C)(C)C(=O)O)[C@H](O)[C@@H](O)[C@@H]2O)cc(OC)c1O`, the “viability, % of control” value was 78.1% [at 17.3 µM] (inactive).

Take `CC(=O)C1=C(O)C2c3c[nH]c4cccc(c34)CC2C(C)(C)N(C)C1=O` (centres undefined): the Potency is 23.1 µM (active).

As to `O=C1NC(Cc2c[nH]c3ccccc23)C(=O)NC1Cc1c[nH]c2ccccc12` (centres undefined), the “viability, % of control” value was 79.4% (inactive).

`C=C1C(=O)OC2CC(C)C(CCC(C)O)=CCC12` (centres undefined): the Potency is 7.31 µM (active).

Take `COc1ccc2c(c1)C=C1Cn3c-2c(C2CCCCC2)c2ccc(cc23)C(=O)NS(=O)(=O)N(C)CCOCCN(C)C1=O`: the Potency was 18.4 µM (active).

Turning to `NC(=O)C(O[C@@H]1O[C@H](CO[C@@H]2O[C@H](CO)[C@@H](O)[C@H](O)[C@H]2O)[C@@H](O)[C@H](O)[C@H]1O)c1ccccc1` (some centres undefined), the “viability, % of control” value is 94.9% [at 17.3 µM] (inactive).

As for `COc1ccccc1-c1c[nH]c2ncc(-c3cncc(C(=O)N(C)C)c3)cc12`, the Potency was 1.84 µM (active).

On to `CC(=O)NC(CCC(=O)O)C(=O)NCCc1ccc(O)cc1` (centres undefined), for which the “viability, % of control” value is 85% (inactive).

The record behind these values is PubChem BioAssay (NCATS).
